According to PubChem BioAssay:
A number with no mark means an inactive call. Where a call stands in place of a potency, no number is given. For some assays here: Potency and affinity values are given separately. Calls of active or inactive are those of the source. Unless noted, how the calls were made is not given here.

Columns and labels:
[1] = antimalarial activity against Dd2 strain (AID 2302;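 active means growth inhibition above 50% at the single 2 µM test dose, taken to imply half-maximal potency below 2 µM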); settings: P. falciparum Dd2 in RBCs, LDH growth readout, 72 h; at 2 µM; stronger effect = higher value
[2] = HepG2 cytotoxicity, primary screen, cytotoxicity control for P. falciparum antimalarial project, cell-based, ATP luminescence (AID 2303;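 active means inhibition above 50%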); settings: HepG2 viability, 24-48 h, at 10 µM, stronger effect = higher value
[3] = biological target: L-lactate dehydrogenase (Plasmodium falciparum (isolate CDC / Honduras)) (UniProt Q27743); experiment: PfLDH activity inhibition – cell lysate, 3D7 strain, counter-screen for P. falciparum growth inhibition project (AID 2304); settings: P. falciparum 3D7 crude extract, LDH APAD/NBT absorbance; at 2 µM; stronger effect = higher value
Chain of L-lactate dehydrogenase (Plasmodium falciparum (isolate CDC / Honduras)) (Q27743 whole entry, looked up): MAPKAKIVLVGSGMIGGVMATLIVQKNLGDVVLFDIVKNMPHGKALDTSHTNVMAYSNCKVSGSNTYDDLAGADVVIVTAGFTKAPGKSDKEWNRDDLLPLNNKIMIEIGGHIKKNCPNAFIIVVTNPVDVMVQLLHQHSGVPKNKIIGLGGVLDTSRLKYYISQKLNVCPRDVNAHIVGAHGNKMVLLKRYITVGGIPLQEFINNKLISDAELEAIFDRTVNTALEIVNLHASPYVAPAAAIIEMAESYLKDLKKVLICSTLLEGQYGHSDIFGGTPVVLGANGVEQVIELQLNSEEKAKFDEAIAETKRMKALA

[4] = inhibition of 3D7 malaria parasite growth – strain 3D7 (AID 2306); settings: P. falciparum 3D7 erythrocytic growth, LDH absorbance, 72 h; at 2 µM; stronger effect = higher value
[5] = biological target: Calcium-dependent protein kinase 1 (Plasmodium falciparum (isolate 3D7)) (UniProt P62344); experiment: PfCDPK1 kinase inhibitors, biochemical, TCAMS library (AID 1159585; cut-off not given, nearly all actives have IC50 up to about 0.98 µM;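 further: inhibitors leave more ATP so luminescence rises with inhibition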); settings: recombinant PfCDPK1, Kinase-Glo ATP depletion luminescence
Chain of Calcium-dependent protein kinase 1 (Plasmodium falciparum (isolate 3D7)) (P62344 whole entry, looked up): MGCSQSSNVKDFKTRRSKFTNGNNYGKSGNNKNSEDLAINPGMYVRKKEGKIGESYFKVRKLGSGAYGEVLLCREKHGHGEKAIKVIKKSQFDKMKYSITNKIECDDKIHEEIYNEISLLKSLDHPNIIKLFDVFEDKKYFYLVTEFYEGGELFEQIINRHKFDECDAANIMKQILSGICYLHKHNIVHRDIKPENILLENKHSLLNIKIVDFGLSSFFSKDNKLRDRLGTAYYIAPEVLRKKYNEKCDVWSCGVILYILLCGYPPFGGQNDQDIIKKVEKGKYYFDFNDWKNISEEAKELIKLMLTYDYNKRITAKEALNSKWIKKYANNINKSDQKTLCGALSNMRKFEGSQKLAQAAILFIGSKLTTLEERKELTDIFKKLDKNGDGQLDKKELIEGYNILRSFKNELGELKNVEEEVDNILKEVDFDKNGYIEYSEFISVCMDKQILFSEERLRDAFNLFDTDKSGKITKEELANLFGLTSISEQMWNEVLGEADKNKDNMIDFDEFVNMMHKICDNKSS

[6] = biological target: Plasmodium falciparum protein kinase 6 (PK6, PF3D7_1337100) (UniProt Q8IDW1); experiment: PfPK6 kinase inhibitors, biochemical, TCAMS library (AID 1159586); settings: recombinant PfPK6, Kinase-Glo ATP depletion luminescence
Chain of Plasmodium falciparum protein kinase 6 (PK6, PF3D7_1337100) (Q8IDW1 1-305): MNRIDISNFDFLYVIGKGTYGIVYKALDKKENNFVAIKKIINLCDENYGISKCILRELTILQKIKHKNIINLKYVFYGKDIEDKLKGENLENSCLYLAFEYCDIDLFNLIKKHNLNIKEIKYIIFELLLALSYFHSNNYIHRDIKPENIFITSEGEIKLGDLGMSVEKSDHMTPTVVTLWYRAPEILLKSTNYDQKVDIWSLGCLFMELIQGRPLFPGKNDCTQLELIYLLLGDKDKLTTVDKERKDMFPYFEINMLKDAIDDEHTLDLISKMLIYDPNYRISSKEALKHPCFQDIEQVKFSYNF

[7] = biological target: Protein kinase 7 (PK7), Plasmodium falciparum 3D7 (PF3D7_0213400) (UniProt Q7YTF7); experiment: inhibition of Plasmodium PK7 catalytic activity – biochemical, TCAMS antimalarial set, Kinase-Glo luminescence (AID 1159587); settings: recombinant PfPK7, Kinase-Glo ATP depletion luminescence
Chain of Protein kinase 7 (PK7), Plasmodium falciparum 3D7 (PF3D7_0213400) (Q7YTF7 1-343): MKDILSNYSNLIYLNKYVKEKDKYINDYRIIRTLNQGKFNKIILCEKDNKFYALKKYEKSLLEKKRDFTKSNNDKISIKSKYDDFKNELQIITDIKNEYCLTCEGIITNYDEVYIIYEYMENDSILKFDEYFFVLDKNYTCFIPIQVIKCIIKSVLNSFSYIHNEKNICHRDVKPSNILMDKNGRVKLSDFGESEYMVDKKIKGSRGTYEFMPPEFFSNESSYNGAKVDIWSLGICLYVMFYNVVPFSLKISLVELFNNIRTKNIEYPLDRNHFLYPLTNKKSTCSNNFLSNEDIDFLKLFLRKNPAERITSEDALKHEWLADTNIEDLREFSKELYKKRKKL

[8] = biological target: Calcium-dependent protein kinase 4 (Plasmodium falciparum (isolate 3D7)) (UniProt Q8IBS5); experiment: PfCDPK4 kinase inhibitors, biochemical, TCAMS library (AID 1159588; cut-off not given, nearly all actives have IC50 up to about 0.91 µM); settings: recombinant PfCDPK4, Kinase-Glo ATP depletion luminescence
Chain of Calcium-dependent protein kinase 4 (Plasmodium falciparum (isolate 3D7)) (Q8IBS5 whole entry, looked up): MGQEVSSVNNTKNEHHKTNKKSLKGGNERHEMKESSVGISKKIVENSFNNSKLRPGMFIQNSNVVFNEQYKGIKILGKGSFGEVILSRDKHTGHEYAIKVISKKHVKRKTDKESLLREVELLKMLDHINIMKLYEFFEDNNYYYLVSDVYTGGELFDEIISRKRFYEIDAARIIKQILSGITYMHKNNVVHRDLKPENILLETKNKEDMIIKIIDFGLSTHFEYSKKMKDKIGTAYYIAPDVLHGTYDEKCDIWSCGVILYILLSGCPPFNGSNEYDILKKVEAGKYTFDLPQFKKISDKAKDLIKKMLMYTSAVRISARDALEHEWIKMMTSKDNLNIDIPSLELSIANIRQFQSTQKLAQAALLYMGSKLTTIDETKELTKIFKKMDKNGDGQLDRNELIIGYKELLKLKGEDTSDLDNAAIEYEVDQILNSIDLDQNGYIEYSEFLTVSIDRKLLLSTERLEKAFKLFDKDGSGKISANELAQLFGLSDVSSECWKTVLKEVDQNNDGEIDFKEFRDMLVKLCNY

SMILES	growth inhibition [1]	inhibition [2]	inhibition [3] [%]	growth inhibition [4]	outcome [5]	outcome [6]	outcome [7]	outcome [8]
Cc1ccc2sc(N(CCCn3ccnc3)C(=O)c3ccco3)nc2c1C	98% (active)	9%	-2	93% (active)	inactive	inactive	inactive	inactive
COc1ccccc1C1CCN(C2CCC(NC(=O)/C=C/c3ccc(C(F)(F)F)cc3)CC2)CC1 (stereo not given)	7%	57% (active)	4	88% (active)	inactive	inactive	inactive	inactive
CCc1nc(N)nc(N)c1-c1ccc(C(C)(C)C)cc1	-5%	27%	-7	94% (active)	inactive	inactive	inactive	inactive
O=C(Cc1n[nH]c(=O)c2ccccc12)Nc1cccc(C(=O)Nc2cccc(C(F)(F)F)c2)c1	90% (active)	0%	-6	97% (active)	inactive	inactive	inactive	inactive
Cc1cccc(NC(=O)NC2CCN(CCCCCNC(=O)/C=C/c3ccc(Cl)c(Cl)c3)CC2)c1	21%	34%	-3	101% (active)	inactive	inactive	inactive	inactive
CN1CCCN(Cc2cccc(-c3ccc(CNC(=O)c4cccc(Cl)c4)c(F)c3)c2)CC1	38%	56% (active)	-2	96% (active)	inactive	inactive	inactive	inactive
CCN(CC)CCN(Cc1ccc(-c2ccc(C(F)(F)F)cc2)cc1)C(=O)Cn1c(CCc2cc(F)c(F)cc2F)nc(=O)c2ccccc21	50% (active)	39%	-4	99% (active)	inactive	inactive	inactive	inactive
Cc1ccc(-c2ccn(Cc3cccc(OCc4ccccc4)c3)n2)cn1 (tested in a mixture with another compound)	64% (active)	-4%	0	82% (active)	inactive	inactive	inactive	inactive
CN(C)CCNCc1cccc(-c2ccc3c(Nc4ccc(Oc5ccccc5)cc4)ccnc3c2)c1	99% (active)	31%	2	101% (active)	inactive	inactive	inactive	inactive
C[C@H](NC(=O)c1c(CN2CCN(C(=O)C(C)(C)C)CC2)c(-c2cccs2)nc2ccccc12)C1CCCCC1	62% (active)	2%	3	89% (active)	inactive	inactive	inactive	inactive
O=C(C=Cc1ccc(Cl)c(Cl)c1)NCCCCCN1CCC(CCCNS(=O)(=O)c2ccc(Br)cc2)CC1	25%	74% (active)	-5	93% (active)	inactive	inactive	inactive	inactive
Cc1ccc2nc(C)cc(NN=Cc3ccc(Cl)cc3)c2c1	35%	-9%	6	102% (active)	inactive	inactive	inactive	inactive
O=[N+]([O-])c1ccc(Nc2nc(NN=Cc3cccc(O)c3)nc(N3CCCC3)n2)cc1	9%	-6%	-5	88% (active)	inactive	inactive	inactive	inactive
Cc1ccc(Nc2nccc(NCC(O)c3ccc(C(F)(F)F)cc3)n2)cc1 (stereo not given)	100% (active)	53% (active)	-7	100% (active)	inactive	inactive	inactive	inactive
CNC(=O)C1Cc2c([nH]c3cc(Br)ccc23)C2(CCN(CCc3ccccc3)CC2)N1 (stereo not given)	31%	10%	-8	101% (active)	inactive	inactive	inactive	inactive
NC(N)=NC(=O)Nc1cc(Cl)c(Cl)c(C(F)(F)F)c1	99% (active)	6%	-5	100% (active)	inactive	inactive	inactive	inactive
COc1ccc2nccc([C@@H](O)CN3CCC(NCc4nc5cc(F)c(F)cc5[nH]4)CC3)c2c1	36%	12%	-1	96% (active)	inactive	inactive	inactive	inactive
Cn1nc(-c2ccccc2F)c2cc(C(=O)NC3CCN(Cc4ccccc4)CC3)sc21	34%	5%	3	97% (active)	inactive	inactive	inactive	inactive
COc1ccc(NC(=O)[C@H](CC(C)C)Nc2cc(C)nc(NCc3cccc(C)c3)n2)cc1	90% (active)	24%	-1	101% (active)	inactive	inactive	inactive	inactive
OC1CCCN(Cc2ccc(-c3ccc(-c4nc5ccc(F)cc5[nH]4)cc3)cc2)C1 (stereo not given)	79% (active)	55% (active)	2	100% (active)	inactive	inactive	inactive	inactive

SMILES	growth inhibition [1]	inhibition [2]	inhibition [3] [%]	growth inhibition [4]	outcome [5]	outcome [6]	outcome [7]	outcome [8]
COc1ccc(C(=O)CCC(=O)N(Cc2ccc(-c3ccc(CNCCc4ccc(S(C)(=O)=O)cc4)cn3)cc2)C2CCN(Cc3ccccc3)CC2)cc1F	72% (active)	20%	2	99% (active)	inactive	inactive	inactive	inactive
Cc1c(CNCCCNc2nc3ccccc3[nH]2)[nH]c2cc(Cl)cc(Cl)c12	-1%	59% (active)	-6	101% (active)	inactive	inactive	inactive	inactive
Nc1cccc(CNCc2ccc(-c3ccc(-c4nc5ccc(C(F)(F)F)cc5[nH]4)s3)cc2)c1	98% (active)	28%	-2	102% (active)	inactive	inactive	inactive	inactive
CCc1cn2c3c(cc(C(=O)N[C@@H](Cc4ccccc4)[C@H](O)CNCc4ccccc4)cc13)N(C)S(=O)(=O)CC2	99% (active)	3%	1	98% (active)	inactive	inactive	inactive	inactive
O=C(Nc1ccc(Cl)c(C(F)(F)F)c1)c1ccc(Cl)c([N+](=O)[O-])c1	18%	20%	-2	87% (active)	inactive	inactive	inactive	inactive
COc1ccc(C=NNc2nc3ccccc3[nH]2)cc1O	13%	15%	0	95% (active)	inactive	inactive	inactive	inactive
CCCCCC(C)C(C)c1cc(OC(N)=O)c2c(c1)OC(C)(C)C=C2c1ccncc1 (stereo not given)	-1%	81% (active)	0	96% (active)	inactive	inactive	inactive	inactive
CCN(CC)CCN(Cc1ccc(-c2ccc(C(F)(F)F)cc2)cc1)C(=O)Cn1c(CCc2cccc(C#N)c2)nc(=O)c2ccccc21	47%	36%	-1	101% (active)	inactive	inactive	inactive	inactive
CC(Oc1ccc(Cl)cc1)C(=O)NCCC1CCN(CCCCCNC(=O)/C=C/c2ccc(Cl)c(Cl)c2)CC1 (stereo not given)	20%	48%	-5	89% (active)	inactive	inactive	inactive	inactive
NC1CCCN(Cc2ccc(-c3ccc(-c4nc5ccccc5[nH]4)s3)cc2)C1 (stereo not given)	99% (active)	40%	-2	102% (active)	inactive	inactive	inactive	inactive
CC(=O)Nc1nc(C(=O)Nc2ccc(-c3cccc(-c4nc5c(C)cccc5[nH]4)c3)cc2)cs1	73% (active)	100% (active)	-4	101% (active)	inactive	inactive	inactive	inactive
COc1cc(Nc2nccc(N3CCC(NC(=O)c4cccc(C#N)c4)C3)n2)cc(OC)c1OC (stereo not given)	76% (active)	13%	-8	91% (active)	inactive	inactive	inactive	inactive
O=C(NC1CCCCN(Cc2ccc3c(c2)OCCO3)C1)c1cc(-c2ccccc2F)cs1 (stereo not given)	19%	8%	1	92% (active)	inactive	inactive	inactive	inactive
CC(C)NCc1cccc(-c2ccc(NS(=O)(=O)c3cccc4cccnc34)cc2)c1	10%	21%	5	90% (active)	inactive	inactive	inactive	inactive
O=S(=O)(Nc1cccc(CCN2CCCCC2CCN2CCCC2)c1)c1ccc(Oc2ccccc2)cc1 (stereo not given)	1%	52% (active)	-2	94% (active)	inactive	inactive	inactive	inactive
Cc1[nH]c(C)c(-c2csc3ccccc23)c(=O)c1Cl	75% (active)	7%	6	97% (active)	inactive	inactive	inactive	inactive
COc1ccc2c(NN=C(C)c3ccccn3)cc(C)nc2c1	51% (active)	33%	-5	102% (active)	inactive	inactive	inactive	inactive
Nc1ncc(OC2CCCCC2)c(N)n1	-1%	-4%	-1	94% (active)	inactive	inactive	inactive	inactive
O=C(Oc1ccc(Cl)cc1C(=O)Nc1ccc([N+](=O)[O-])cc1Cl)c1ccccc1	19%	88% (active)	3	97% (active)	inactive	inactive	inactive	inactive
c1ccn2c(-c3ncnc(NCc4ccc5c(c4)CCO5)n3)cnc2c1	47%	12%	0	86% (active)	inactive	inactive	inactive	inactive
